Source: PubChem (The Scripps Research Institute Molecular Screening Center)
TTR transcr act: increases transthyretin transcription. SH-SY5Y TTR promoter Gaussia luciferase, luminescence; 100% = recombinant luciferase protein wells. 92,000 compounds, 1.3% hits. activation, % at 16.7 µM. AID 1117267;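 active means activation above the mean of all tested compounds plus 3 SD, cut at about 9.5% in these data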;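 further: cells exposed to compounds for one day before reading; 0% = median of all test compound wells on the plate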
TTR inh HuH7: HuH7 TTR transcription inhibition, counter-screen; shares compounds with TTR transcr act; AID 1117279; inhibition, % at 16.7 µM; HuH7 TTR promoter-Gaussia luciferase reporter, luminescence; 1,100 compounds, 4% hits;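 active means average inhibition above the solvent-only control wells' mean plus 3 SD, cut at about 15% in these data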;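 further: 0% = cells with DMSO only and 100% = cells with inhibitor control FD; inhibitors lower well luminescence so higher value means more inhibition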
TTR up confirm: human TTR transcription activation, confirmation; shares compounds with TTR transcr act; SHSY5Y TTR promoter Gaussia luciferase, luminescence; 100% = purified Lucia enzyme wells, no cells; activation, % at 16.7 µM; 1,100 tested, under 10 active; AID 1117280;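 active means mean activation above a set limit taken from the earlier primary screen, cut at about 11% in these data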;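 further: 0% = DMSO-treated cells and 100% = recombinant Lucia luciferase without cells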
* hit, by the source's call. This is one part of a sample in which hits are shown more often than they occur.

SMILES	TTR transcr act	others
Cc1cccc(C(=O)Nc2nccs2)c1[N+](=O)[O-]	40*	TTR inh HuH7=-7;TTR up confirm=0
c1ccc(CCNc2ccc3nncn3n2)cc1	5
Cc1ccc(C(=O)n2ccc3ccc(-c4ccc5ccn(Cc6ccccc6)c5c4)cc32)cc1	-1
CC(C)(C)OC(=O)N[C@@H](COCc1ccccc1)C(=O)N[C@@H](CO)[C@H](O)[C@@H]1C[C@@H]1C(=O)N1CCCC1	4
Cc1ccccc1-c1nc(CSc2nc3c(c(=O)[nH]2)CCC3)c(C)o1	1
CCCOc1ccc(N2C(=O)CC(SC(=NC)Nc3ccc(F)cc3)C2=O)cc1 (stereo not given)	0
CCCC[C@H](C(=O)N(C)c1cccc(OC)c1)[C@@H](O)c1ccc2ccccc2c1	-1
CC(C)C[C@@H](NC(=O)OC(C)(C)C)C(=O)N1O[C@]23C=C[C@]14C[C@@H](O)CC[C@]4(C)C2CC[C@]1(C)[C@@H]([C@H](C)/C=C/[C@H](C)C(C)C)CC[C@H]13 (stereo not given in full)	2
O=C(Nc1ccc(C(O)(C(F)(F)F)C(F)(F)F)cc1)c1ccc(Cl)cc1	-2
Cc1cc(C(=O)O)c(C)o1	1
C[C@H](NC(=O)[C@H]1N2C(=O)c3ccccc3C2SC1(C)C)C(=O)N1CCC[C@H]1CO (stereo not given in full)	2
COc1ccc2c(c1)N=C(c1[nH]c3ccccc3c1CCN1C(=O)c3ccccc3C1=O)[C@]2(O)CCN1C(=O)c2ccccc2C1=O	-1
O=C(NCc1ccccn1)c1ccc(Cl)cc1Cl	0
Cn1c(CCc2ccccc2)nnc1SCC(=O)N1CCOCC1	1
CC(C)c1ccc(NC(=O)COC(=O)COc2ccccc2)cc1	10*	TTR inh HuH7=-7;TTR up confirm=0
O=C(NCc1ccc2c(c1)OCO2)C1CCN(S(=O)(=O)N2CCCCC2)CC1	0
Oc1ccc(C(=S)N2CCCCC2)cc1	10*	TTR inh HuH7=2;TTR up confirm=-1
CCOC(=O)C1=C(C)NC(C)=C(C(=O)OC)C1c1ccco1 (stereo not given)	12*	TTR inh HuH7=-22;TTR up confirm=2
Clc1cccc(-c2nc3ccc(Br)cn3c2Cc2ccccc2)c1	-1
CC1CCN(C(=O)c2ccc(COc3ccccc3Cl)o2)CC1	-4
CC[C@@]1(c2ccc(C)cc2)C(=O)N(C(=O)OC)N1C(=O)OC	2
Cn1ccc2c(-c3ccc(C(=O)O)cc3)cc3c(c21)C1CCC3C1 (stereo not given)	12*	TTR inh HuH7=-12;TTR up confirm=0
CCN1CCC(NC(=O)Nc2cccc(C(F)(F)F)c2)CC1	19*	TTR inh HuH7=-14;TTR up confirm=0
c1cncc(CNc2nc(N3CCOCC3)nc(N3CCOCC3)n2)c1	1
COC(=O)[C@]12C[C@H](CC(=O)N3CCN(C(=O)C4CC4)CC3)C(=O)N(CCc3ccc(OC)c(OC)c3)C1=C[C@H](COCc1ccccc1)O[C@@H]2C	2
SMILES	TTR transcr act	others
CCn1c(=O)cc(N2CCN(c3cccc(C(F)(F)F)c3)CC2)[nH]c1=O	1
S=c1[nH]nc(-c2ccncc2)n1/N=C/C=C/c1ccccc1	5
CCC(=O)c1ccc(OCCN2CCOCC2)cc1	-1
O=C(NCc1nc2ccccc2[nH]1)C1=C[C@H](C2CC2)C[C@H](OCCCCO)O1	10*	TTR inh HuH7=-26;TTR up confirm=0
CN(C)c1ccc(C(=O)OCC(=O)N2CCCC2)cc1	13*	TTR inh HuH7=-15;TTR up confirm=-1
CCOC(=O)C1C(=O)CC(C)(O)C(C(=O)OCC)C1c1cccc(OC)c1 (stereo not given)	3
O=C(N/N=C/c1ccc([N+](=O)[O-])o1)C(=O)Nc1ccc(C(=O)O)cc1	3
Cc1ccccc1C(=O)n1ccc2ccc(-c3ccc4ccn(Cc5ccc(C#N)cc5)c4c3)cc21	1
NC(=NC(=O)/C=C/c1ccccc1Br)N(CC#Cc1ccccc1)CC#Cc1ccccc1	-1
O=C(CSc1ncccc1C(=O)O)c1cccc(C(F)(F)F)c1	-1
CCOC(=O)[C@@]12CCC3=C1N(CCC3)C(=O)[C@H](CC(=O)NCCCN1CCCC1=O)C2	4
CC(C)CNC(=O)OCc1cn(Cc2ccc(Cl)cc2)nn1	2
Cc1[nH]c(=O)[nH]c(=O)c1/C=N/NC(=O)[C@H](CC(C)C)NC(=O)OC(C)(C)C	-1
Clc1ccc(CNc2ccc3nnc(-c4ccccc4)n3n2)cc1	4
